Results published in PubChem BioAssay.
Values without a mark were called inactive. No rule for the calls is given here.

biological target: L-lactate dehydrogenase (Plasmodium falciparum (isolate CDC / Honduras)) (UniProt Q27743); experiment: PfLDH activity inhibition – cell lysate, 3D7 strain, counter-screen for P. falciparum growth inhibition project (AID 2304);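 also: 0% = vehicle and 100% = reference inhibitor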; conditions: P. falciparum 3D7 crude extract, LDH APAD/NBT absorbance; at 2 µM; hits give high values
Sequence (Q27743 whole entry, looked up): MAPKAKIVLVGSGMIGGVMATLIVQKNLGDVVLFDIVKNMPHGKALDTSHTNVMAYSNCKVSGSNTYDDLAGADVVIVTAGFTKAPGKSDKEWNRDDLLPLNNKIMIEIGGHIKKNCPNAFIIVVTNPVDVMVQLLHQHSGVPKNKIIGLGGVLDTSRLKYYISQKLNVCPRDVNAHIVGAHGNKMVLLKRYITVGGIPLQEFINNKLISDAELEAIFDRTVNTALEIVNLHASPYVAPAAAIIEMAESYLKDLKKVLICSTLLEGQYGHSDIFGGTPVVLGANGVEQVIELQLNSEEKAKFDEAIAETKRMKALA

Row | SMILES | inhibition [%]
1 | CCC(C(=O)Nc1cc(=O)[nH]c2nc(-c3ccco3)nn12)c1ccccc1 (centres undefined) | -1
2 | O=C(Nc1ccc(-c2csc(-c3nc4ccccc4[nH]3)c2)cc1)Nc1ccc(Cl)c(Cl)c1 | -6
3 | O=C(Nc1ccc(C(=O)N2CCN(CCN3CCN(c4cccc(C(F)(F)F)c4)CC3)CC2)cc1)c1ccc(C(F)(F)F)cc1 | 0
4 | COc1ccc(CNC2CCN(C)CC2)cc1-c1ccc(S(=O)(=O)NCc2ccccc2)c(F)c1 | 4
5 | CCCCN(Cc1cc(Cl)c(OCC)c(OC)c1)c1ccc(C(O)(C(F)(F)F)C(F)(F)F)cc1 | -6
6 | O=C(NCCCCN1CCN(c2cccc3ccccc23)CC1)c1ccc(NC(=O)c2ccc(Cl)cc2)cc1 | 6
7 | CCOc1ccccc1[C@H]1[C@H](C(=O)C(C)(C)C)N2c3ccc(Br)cc3C=CC2C12C(=O)c1ccccc1C2=O (some centres undefined) | 1
8 | Cc1nnsc1C(=O)Nc1cccc(-c2ccc(-c3nc4ccc(F)cc4[nH]3)s2)c1 | 4
9 | O=C1C2=C(Nc3ccccc3SC2c2cccs2)c2ccccc21 (centres undefined) | 5
10 | COc1ccc(CCNCCCCCCNCCc2ccc(Cl)cc2)c(Cl)c1OC | 5
11 | C=CCc1cccc(C)c1OCCCON1C(N)=NC(N)=NC1(C)C | -8
12 | COc1ccccc1N(C)CCNc1cc(C)nc(Nc2ccccc2)n1 | -1
13 | CN1CCN(C(C(=O)NCc2cc(Cl)cc(Cl)c2)c2ccccc2-c2ccsc2)CC1 (centres undefined) | 2
14 | CNCCNCc1cccc(-c2ccc(-c3nc4c(C)cccc4[nH]3)s2)c1 | -6
